One assay deals with Staphylococcus aureus. The conditions noted are these: Concentration 32 ug.mL-1; ASSAY_TEST Inhibition of Bacterial Growth; detection method Absorption (OD600); MEDIA CAMHB; plate type 384well; NBS; CORNING #3640; time 18 hr.
The next assay deals with Escherichia coli. Particulars: Concentration 32 ug.mL-1; ASSAY_TEST Inhibition of Bacterial Growth; detection method Absorption (OD600); MEDIA CAMHB; plate type 384well; NBS; CORNING #3640; time 18 hr.

A word on the Inhibition: it is the drop in the measured response relative to a control, in per cent.

Potency and affinity values are given separately.

`CC(=O)O[C@H]1C[C@@]2(C)C(C[C@@H](O)C3[C@@]4(C)CC[C@@H](O)[C@@H](C)C4CC[C@@]32C)/C1=C(\CCC=C(C)C)C(=O)OCc1ccccc1` (some centres not stated): the figures for the Inhibition in the assay on Staphylococcus aureus and with Escherichia coli were 36.65% and -11.95%, respectively.

Turning to `CC(=O)O[C@H]1C[C@@]2(C)C(CC(=O)C3[C@@]4(C)CC[C@@H](OC(=O)CCCCO[N+](=O)[O-])[C@@H](C)C4CC[C@@]32C)/C1=C(\CCC=C(C)C)C(=O)OCc1ccccc1` (some centres not stated), the Inhibition with Staphylococcus aureus is reported as 9.81%; in the assay with Escherichia coli, -0.69%.

In the case of `CC(=O)O[C@H]1C[C@@]2(C)C(C[C@@H](O)C3[C@@]4(C)CC[C@@H](OC(=O)C(N)C(C)C)[C@@H](C)C4CC[C@@]32C)/C1=C(\CCC=C(C)C)C(=O)OCc1ccccc1` (some centres not stated), the figures for the Inhibition in the assay with Staphylococcus aureus and in the assay on Escherichia coli were -9.9% and -10.45%, respectively.

On to `CC(=O)O[C@H]1C[C@@]2(C)C(C[C@@H](O)C3[C@@]4(C)CC[C@@H](OC(=O)CO[N+](=O)[O-])[C@@H](C)C4CC[C@@]32C)/C1=C(\CCC=C(C)C)C(=O)OCc1ccccc1` (some centres not stated), for which the Inhibition in the assay on Staphylococcus aureus was determined as 5.41%; in the assay with Escherichia coli, 4.14%.

On to `CC(=O)O[C@H]1C[C@@]2(C)C(C[C@@H](O)C3[C@@]4(C)CC[C@@H](OC(=O)CCC(=O)O)[C@@H](C)C4CC[C@@]32C)/C1=C(\CCC=C(C)C)C(=O)OCc1ccccc1` (some centres not stated), for which the Inhibition with Staphylococcus aureus worked out at 44.88%; with Escherichia coli it was 10.14%.

Consider `CC(=O)O[C@H]1C[C@@]2(C)C(C[C@@H](O)C3[C@@]4(C)CC[C@@H](OC(=O)c5ccccc5C(=O)OCCc5ccc(OCCO[N+](=O)[O-])cc5)[C@@H](C)C4CC[C@@]32C)/C1=C(\CCC=C(C)C)C(=O)OCc1ccccc1` (some centres not stated), for which the results for the Inhibition in the assay with Staphylococcus aureus and in the assay on Escherichia coli were 8.23% and 0.28%, respectively.

(Values after ChEMBL document CHEMBL4513152, “CO-ADD screening of Yantai University (China) compounds”.)
